Experimental data taken from PubChem BioAssay AID1347426 (Functional Genomics Laboratory (NCATS/FGL), 2020).
The whole screen tested about 31,000 sequences, of which about 1,400 (4.5%) were called active. This is one part of a sample in which actives are shown more often than they occur. Values without a mark were called inactive.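 The calls were made as follows: active = median seed-adjusted z-score above 1 or below -1; inactive = the rest.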

Experiment: Novel Modifiers of Survival Motor Neuron (SMN) Protein: Gene Identification via Genome-wide siRNA Screen;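 also: luminescence tracks full-length SMN protein made from the SMN2 reporter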
Details: HEK293T SMN2-luciferase reporter, siRNA knockdown, 72 h; actives lie on both sides
Summary of the method: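 Each of three siRNAs per gene is reverse-transfected (1 pmol) into reporter HEK293T cells whose luciferase output tracks SMN protein level. After 72 h culture, ONE-Glo luminescence is control-normalized, log10-transformed and MAD-standardized; Common Seed Analysis deprioritizes seed-driven hits.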

Row | Sequence | median seed-adjusted z-score
1 | AGGGAACAAGUUUACCAAATT against GTF2IRD1 | -0.282
2 | CAGUGUAUCUUCAUAAGAUTT against TAF1L | 0.289
3 | CCGUAGCAAUAGUAGGUGUTT against UBA5 | -0.105
4 | UGACGACACUGACCGCAGATT against UBE2S | 0.348
5 | UUACAUUGAUUACACUGGATT against RBM24 | 0.0471
6 | GCAACAGUAUUUCGGUAUATT against CHEK1 | -5.1 (active)
7 | CAUCACCUAUUGGAUCCAATT against MMP9 | -1.15 (active)
8 | GAGUGCAAUUGGAACCUGATT against ARHGAP30 | 0.0946
9 | GUAACUGCAUUCAACUUGATT against OSMR | 0.548
10 | CAGCCCAAGUGUCGCCUUATT against PAX9 | -1.16 (active)
11 | AACUUGUCGCUGCCCAAUATT against ABCA2 | -1.18 (active)
12 | CCACUUUACCCACUACCCATT against ISX | 1.99 (active)
13 | CCAGAUGGAUGUACACUGUTT against PDE6C | 0.205
14 | CCCAUUCCCUGUGCUCCAATT against CARD10 | -0.929
15 | CAAAUGGGACUGUCAAUUATT against REPS2 | 0.454
16 | GUGUAUCUAUGGAAGAGCATT against PSMD4 | 1.46 (active)
17 | CAUUGAGAAUAAUAACAGATT against PPP3CA | 0.74
18 | GCAUUCGAAUUAUAGAACATT against SLC16A14 | 0.464
19 | AUAACUACCUGAUCAAGAATT against YWHAG | 1.98 (active)
20 | AGGUUUGGCUCAACUCUGATT against P2RX2 | 0.0454
21 | GACCCAUUGCUGUCCAACATT against EMID1 | 0.979
22 | UCGUCUUUGUCACCCGAAATT against CCL5 | 0.11

Row | Sequence | median seed-adjusted z-score
23 | AGUACUUCCUGACGAUGGATT against CST6 | -0.237
24 | GACAGAUGACUGAUCCUAATT against PSMD13 | 0.58
25 | GUAUAUAAACAGACAAUGATT against DNAJC8 | -1.62 (active)
26 | ACAGGAUUCCAGAAAUGGATT against REG1A | 0.596
27 | GGUUAUCCUUUGCCCAGCATT against ACTL7A | 1.1 (active)
28 | GGGAAUUACCAGUUACGGATT against TMPRSS12 | 0.0961
29 | CUAUUGUAAAAGUAUGGAATT against ARL6IP2 | 0.274
30 | GGUCGAAGUGUACCCAGUATT against USP11 | -0.0327
31 | GUAGUGAAGUGUAUCCGGATT against ANXA6 | -1.01 (active)
32 | GAACUUCACUUAGGACAUUTT against ATP6V1G1 | 0.311
33 | GAUUCAUGCAUUGAUCACATT against UBE2Z | 0.0572
34 | CGUUAUUGUUAGCAACACUTT against ZNF280A | -0.207
35 | CUAUAGGAAUGUUGAAUAATT against WDR33 | 3.27 (active)
36 | CAUCCACACUGCAAUGAUATT against PILRB | 0.0351
37 | UCAGUUACCUGCAUACCAATT against AEBP1 | -0.0536
38 | CAUAGAUUCUGUACGGCAATT against MPP5 | 0.429
39 | GGUUCACGGUUCAAAAUCATT against SLC25A24 | -0.0384
40 | GGAACACCCGUUUAACAAATT against ASH2L | -0.464
41 | AGAUCGACGUGAUCAAGCATT against GNAS | -0.531
42 | CGAUCGUCUUCUGAUCAAATT against DPYSL2 | -0.569
43 | GCAAGAGAAUUAGAUCAGATT against SLC16A12 | 0.0219
44 | GGAACACUAUGAUGAGUUUTT against U2AF1 | 2.08 (active)

Row | Sequence | median seed-adjusted z-score
45 | UAAUAAUUCUCACUCCUAATT against FZD5 | -0.129
46 | CCAUCAAUGCGGCUCAUGUTT against TUFM | 1.07 (active)
47 | CCUUCAUUGAGGACCUGAATT against PTP4A3 | 0.354
48 | CCGUUUUGGUGAGUCAACATT against RANBP2 | 1.53 (active)
49 | AAAUGGAUGAGUUGCAAUUTT against PITX1 | 0
50 | CACCAACUAAUGUUACAAUTT against IFNGR1 | -0.279
51 | GCAAGAAGAGAUUAGCAAATT against EIF2C2 | -0.183
52 | GCAGCUGUAUAAGUUACUATT against NFKB1 | 0.31
53 | AGAACAACCGGAUUCGAGATT against LRRC52 | 0.118
54 | ACAGUGUAUUCAAACAGUATT against NGF | -0.325
55 | GAUACUUUGCCGUCAAUUATT against CA5B | 0.317
56 | GAAACCAAGUCAUAUGAAATT against CRTAP | 0.581
57 | CUUUCACACUCGACACUGATT against HOXA2 | 0.335
58 | CCUCAGAUCUGAUGUCCAATT against VPS4A | 0
59 | AGUACGGACAGAUCUCUGATT against CIRBP | -0.701
60 | CCAUUGGGCUAUGACCUGATT against ACOT4 | -0.158
61 | CCAUCCCACUGGUCACAUUTT against SLC7A8 | -0.134
62 | GCAUGAACUGAAACCCAAUTT against SMURF1 | -1.4 (active)
63 | GCUUUACAUGGUUUUCGAATT against CASK | -0.422
64 | GAUGCAUUCGAUGACCUGATT against PTGES2 | -0.02
65 | CUGUCAAUGUUAUUACUCUTT against TSG101 | 1.48 (active)
66 | CCGCUUGACUAUGAGCUCATT against TTC7A | -0.303

Row | Sequence | median seed-adjusted z-score
67 | GGUUCUGACAGACAAUGGATT against DPT | 0.073
68 | GCUCAUAGGUAAGAAUUGUTT against NUBP1 | -0.0975
69 | GGACCAACCCAGAAUCGUATT against MAOB | 0
70 | GUGAUGUCAUUAGGCAGAATT against CRIP3 | 1.7 (active)
71 | CGAGUAUGGUUUCCGCAAATT against UHMK1 | -0.269
72 | UGCUCUCAGUGGAAGAGGATT against TNFRSF8 | 0.739
73 | GGCCCAAGCUUCAACAGCATT against DNASE2 | -1.23 (active)
74 | GGAAUGGUUUAAAAUAGAATT against NUDT3 | 0.674
75 | GCAAGUCCCUGUACUAUUATT against ANXA2 | 0.499
76 | GCCCUGCAUUUGCGAUGAATT against ZNF169 | 0
77 | UGAUGAACUCGGAAAUGCATT against PPAPDC1A | 0.634
78 | GUUUCAUCUGGGUUCGCUATT against SF3B3 | -2.53 (active)
79 | GGGUCUUACUGAUUCCACATT against A4GNT | 0.213
80 | CUAUCUCACCAAGAUCUAUTT against PODN | 0.589
81 | GGAAAAGUUCUGAAGACUATT against CPOX | -0.135
82 | CUAUGUCAGUGGUCCUGAATT against RETSAT | -1.7 (active)
83 | GGACAAGUAGCAAAGCGAATT against SLC7A14 | 0.132
84 | CCACCGAUGAGAUUACCUUTT against STS | -0.392
85 | GCUUUGGAGUCACAGGUCATT against EYA3 | -0.0191
86 | GAACUGCAAAGACCUGUUUTT against SSU72 | -1.64 (active)
87 | AAGUCGGAAUAGAAUGGAATT against COX7B | -1.16 (active)
88 | CAUCUUAUCUACAUCUUAUTT against KCNK18 | 0.115

Row | Sequence | median seed-adjusted z-score
89 | CCGCAGUGGAAAUACCAUATT against ANGEL1 | -0.332
90 | GGACAAGAAGCAAAUGACATT against OLIG2 | 0.00944
91 | GAAAUGCGAGCUGAACAUATT against CMAS | -0.491
92 | GGGUUUGCACUGAAACGAATT against CIR | -0.197
93 | GGGAAGAACAGAAUACUGATT against ZNF563 | 0.00283
94 | GGACAGAGCAAAAACUUCUTT against DYRK4 | -0.824
95 | AUACAUCAAAGAUUAGUAATT against NTS | 0.518
96 | GGACCAUUGGUGAUGAGAATT against CD36 | -0.000845
97 | GCUGCUUGUGGAUUCGCUATT against TLN2 | -0.0106
98 | CAACUAAUUUCUAAUCGUUTT against ADAD1 | -0.0795
99 | CUACCGUGCAAGUUCAUUATT against CD3D | -0.403
100 | GAACUGACAUGGGAAGAUUTT against DUOX1 | -1.09 (active)
101 | GGAUUAUCUCCUCAUUACATT against MCF2L2 | -0.465
102 | AGAGGAUCAAGGUUUUAAATT against APBA2 | 1.66 (active)
103 | GAACUGUGCUGAUGUGAAATT against PATE1 | 1.21 (active)
104 | GGCCGUCAGUAAUACAUCUTT against ZBTB33 | 0.164
105 | GGCUGUACAUCGAUAGCUATT against PGM1 | 0.136
106 | CACUCAGCGUGGACCAUUUTT against HCN3 | 0.301
107 | GGCUCUUACAAGUCCUUAUTT against CHRM2 | 0.053
108 | CCCUGUCUAUAAUUUCUUUTT against DGCR8 | -0.266
